{"source": "PubChem BioAssay (NCATS)"}
{"assay": "qHTS profiling of the MIPE4 collection as inhibitors of Plasmodium falciparum (3D7) proliferation (AID 743344);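 further: scaled between DMSO vehicle wells and 0.29 µM artemisinin as full inhibition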", "details": "P. falciparum 3D7 in erythrocytes, SYBR Green DNA fluorescence, 72 h; at 28.5 µM unless noted", "description": "Plasmodium falciparum is a virulent malarial parasite that kills 1-2 million people worldwide each year. Transmitted by mosquitoes, the sporozoite form of the parasite enters the blood stream to infect hepatocytes, where they become merozoites that infect red blood cells (erythrocytes). Within erythrocytes, merozoites begin a […] cycle of growth and division, after which the parasite is released to infect new red blood cells. Gametocytes, which form within erythrocytes as well, circulate in the bloodstream and are ingested by the mosquito, thereby completing the life cycle. To profile malarial isolates for differential chemical responses and to identify inhibitors of malarial growth, an assay that measures P. falciparum growth and replication within erythrocytes was employed. This assay uses a DNA binding fluorescent dye (SYBR Green) to detect parasite DNA following cell lysis. Because mature erythrocytes lack DNA, only Plasmodium-derived DNA is detected.\nThe SYBR Green viability assay was adapted from a method described previously (Plouffe et al., 2008). For screening 3 ul culture medium was dispensed into 1536 well black clear bottom plates (Aurora Biotechnologies) using a Multidrop Combi (Thermo Fisher Scientific Inc.), 23 nL compounds in DMSO were added by a pin tool (Kalypsys), and 5 ul of erythrocytes infected with P. falciparum (0.3% parasitemia, 2.5% hematocrit final concentration) were added. The plates were incubated at 37 C in a humidified incubator in 5% CO2 for 72 h, and 2 ul lysis buffer (20 mM Tris HCl, 10 mM EDTA, 0.16% saponin, 1.6% triton X, 10X SYBR Green I supplied as 10,000X […] by Invitrogen) was added to each well. The plates were mixed for 25 sec with gentle shaking and incubated overnight at room temperature in the dark. The following morning, fluorescence intensity at 485(14) nm excitation and 535(25) nm emission wavelengths was measured on an EnVision (Perkin Elmer) plate reader. Plate reads were normalized relative to the control inhibitor (0.29 uM artemisinin) and vehicle (DMSO) wells present on each plate and then corrected by an algorithm using vehicle-only control plates at the beginning and end of the compound plate stack."}
{"molecule": "CNC(=O)c1cc(Oc2ccc(NC(=O)Nc3ccc(Cl)c(C(F)(F)F)c3)c(F)c2)ccn1", "parasite growth, % of DMSO control": "5.25%"}
{"molecule": "O=C(C=Cc1ccc(O)cc1)c1ccc(O)cc1O", "parasite growth, % of DMSO control": "19.6%"}
{"molecule": "COC(=O)[C@H](c1ccccc1Cl)N1CCc2sccc2C1", "parasite growth, % of DMSO control": "43.8%"}
{"molecule": "CCOC(=O)c1c(CSc2ccccc2)n(C)c2cc(Br)c(O)c(CN(C)C)c12", "parasite growth, % of DMSO control": "8.99%"}
{"molecule": "NC(N)=Nc1nc(CSCCC(N)=NS(N)(=O)=O)cs1", "parasite growth, % of DMSO control": "74.6%"}
{"molecule": "C=C1[C@H](n2cnc3c(=O)[nH]c(N)nc32)C[C@H](O)[C@H]1CO", "parasite growth, % of DMSO control": "53.5%"}
{"molecule": "Cc1ccc(C(=O)N(CCCN)[C@@H](c2nc3cc(Cl)ccc3c(=O)n2Cc2ccccc2)C(C)C)cc1", "parasite growth, % of DMSO control": "4.61%"}
{"molecule": "Cc1cccc(Nc2nc(N[C@@H]3CCCC[C@H]3N)ncc2C(N)=O)c1", "parasite growth, % of DMSO control": "5.2%"}
{"molecule": "COc1ccc(CCN(C)CCCOc2ccc(S(=O)(=O)c3[nH]c4ccccc4c3C(C)C)cc2)cc1OC", "parasite growth, % of DMSO control": "31.8%"}
{"molecule": "Cc1cnc(Nc2cccc(CN3CCOCC3)c2)nc1Nc1cccc(S(=O)(=O)NC(C)(C)C)c1", "parasite growth, % of DMSO control": "4.05%"}
{"molecule": "COc1cc(C=CC(=O)O)ccc1O", "parasite growth, % of DMSO control": "88.4%"}
{"molecule": "O=S(=O)(O)c1ccc2cc(N=Nc3cc(S(=O)(=O)O)c4cccnc4c3O)ccc2c1", "parasite growth, % of DMSO control": "84.5%"}
{"molecule": "C[C@]12CCC3=C4CCC(=O)C=C4CC[C@@H]3[C@H]1CC[C@@]2(O)CC#N", "parasite growth, % of DMSO control": "92.8%"}
{"molecule": "CCCC1OC2C[C@@H]3[C@H]4CCC5=CC(=O)C=C[C@]5(C)[C@H]4C(O)C[C@]3(C)[C@]2(C(=O)CO)O1", "note": "(stereo not given in full)", "parasite growth, % of DMSO control": "11.7%"}
{"molecule": "CCCCC[C@H](O)C=C[C@H]1[C@H](O)CC(=O)[C@H]1CC=CCCCC(=O)O", "parasite growth, % of DMSO control": "86%"}
{"molecule": "c1cc(OCCN2CCCCC2)cc(-c2n[nH]c3ccc(-c4ncn[nH]4)cc23)c1", "parasite growth, % of DMSO control": "8.07%"}
{"molecule": "C[C@@H]1O[C@@H](O[C@H]2CC[C@@]3(C)[C@H](CC[C@@H]4[C@H]3C[C@@H](O)[C@]3(C)[C@@H](C5=CC(=O)OC5)CC[C@]43O)C2)C[C@H](O)[C@@H]1O[C@H]1C[C@H](O)[C@H](O[C@H]2C[C@H](O)[C@@H](O)[C@@H](C)O2)[C@H](C)O1", "note": "(stereo in doubt)", "parasite growth, % of DMSO control": "57.6% [at 57.5 µM]"}
{"molecule": "C=C[C@@H]1CN2CCC1C[C@@H]2C(O)c1ccnc2ccc(OC)cc12", "note": "(stereo not given in full)", "parasite growth, % of DMSO control": "8.37%"}
{"molecule": "COc1cc([C@@H]2c3cc4c(cc3[C@@H](O[C@@H]3O[C@@H]5CO[C@@H](C)O[C@@H]5[C@H](O)[C@@H]3O)[C@H]3COC(=O)[C@H]23)OCO4)cc(OC)c1O", "parasite growth, % of DMSO control": "10.3%"}
{"molecule": "NS(=O)(=O)c1ccc(Nc2nc(OCC3CCCCC3)c3[nH]cnc3n2)cc1", "parasite growth, % of DMSO control": "17.4%"}
{"molecule": "CCNC(=O)CCCC=CC[C@@H]1[C@H](C=CC(O)CCc2ccccc2)[C@@H](O)C[C@@H]1O", "note": "(stereo not given in full)", "parasite growth, % of DMSO control": "63.1%"}
{"molecule": "COc1ccc2nc3cc(Cl)ccc3c(Nc3cc(CN4CCCC4)c(O)c(CN4CCCC4)c3)c2n1", "parasite growth, % of DMSO control": "7.61%"}
{"molecule": "Cc1cccc(-c2[nH]c(C(C)(C)C)nc2-c2ccc3c(c2)OCO3)n1", "parasite growth, % of DMSO control": "9.08%"}
{"molecule": "C[C@@H]1[C@H](C)CC[C@]2(C(=O)O)CC[C@]3(C)C(=CC[C@@H]4[C@@]5(C)CC[C@H](O)C(C)(C)[C@H]5CC[C@]43C)[C@@H]12", "parasite growth, % of DMSO control": "4.81% [at 57.5 µM]"}
{"molecule": "CNC(=O)[C@H](Cc1ccccc1)NC(=O)[C@H](CC(C)C)[C@H](CSc1cccs1)C(=O)NO", "parasite growth, % of DMSO control": "4.98%"}
{"molecule": "CCC[C@H](Nc1nc(-c2ccc(NC(=O)NCC)c(OC)c2)ncc1C)c1cccnc1", "parasite growth, % of DMSO control": "4.72%"}
{"molecule": "Cc1nc(NC(=O)N2CCC[C@@H]2C(N)=O)sc1-c1csc(C(C)(C)C)n1", "parasite growth, % of DMSO control": "16.4%"}
{"molecule": "CC1CCN(c2cc(N3CCN(C)CC3)ccc2NC(=O)c2cc(C#N)c[nH]2)CC1", "parasite growth, % of DMSO control": "39.9%"}
{"molecule": "CNc1nc(Nc2ccc(C(=O)N3CCOCC3)cc2OC)ncc1Cl", "parasite growth, % of DMSO control": "69.3%"}
{"molecule": "O[C@@H](COc1cccc2ncccc12)CN1CCN(C2c3ccccc3[C@@H]3[C@H](c4ccccc42)C3(F)F)CC1", "note": "(stereo not given in full)", "parasite growth, % of DMSO control": "47.1%"}
{"molecule": "CCCCCCOC(=O)N=C(N)c1ccc(NCc2nc3cc(C(=O)N(CCC(=O)OCC)c4ccccn4)ccc3n2C)cc1", "parasite growth, % of DMSO control": "9.57%"}
{"molecule": "Nc1ncnc2c1ncn2[C@@H]1O[C@H](CO)[C@@H](O)[C@@H]1O", "parasite growth, % of DMSO control": "6.49%"}
{"molecule": "O=C(c1ccc(C(=O)N2CCC(N3CCCC3)CC2)c(Nc2ccccc2)c1)N1CCC(N2CCCC2)CC1", "parasite growth, % of DMSO control": "80.6%"}
{"molecule": "COc1ccc(-c2ccc3ncc4c(c3c2)n(-c2ccc(N3CCNCC3)c(C(F)(F)F)c2)c(=O)n4C)cn1", "parasite growth, % of DMSO control": "7.25%"}
{"molecule": "CCNC(=O)Nc1ccc(Oc2ncnc(N)c2C=NOC)cc1Cl", "parasite growth, % of DMSO control": "71.9%"}
{"molecule": "Oc1cc(O)cc(C=Cc2ccc(O)c(O)c2)c1", "parasite growth, % of DMSO control": "39.8%"}
{"molecule": "COc1ccc(CCC(=O)Nc2nc3ccc(Cl)cc3s2)cc1OC", "parasite growth, % of DMSO control": "22.3%"}
{"molecule": "O=C1NC(=O)C(=Cc2ccc(-c3ccc(F)cc3O)o2)S1", "parasite growth, % of DMSO control": "34.3%"}
{"molecule": "O=C1Nc2ccc(I)cc2C1=Cc1cc(Br)c(O)c(Br)c1", "parasite growth, % of DMSO control": "20.7%"}
{"molecule": "CC1(C)OC2CC3C4CC(F)C5=CC(=O)C=CC5(C)C4C(O)CC3(C)[C@]2(C(=O)CO)O1", "note": "(stereo not given in full)", "parasite growth, % of DMSO control": "52.8%"}
